Assay results reported in PubChem BioAssay AID463165 (Johns Hopkins Ion Channel Center, 2010).
In all, about 310,000 compounds went through this assay and about 1,400 (0.45%) were called active.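 Rule for the calls: active = B-score, a plate-corrected calcium signal, over three deviations above library mean, with baseline fluorescence within five deviations of library mean; inactive = the rest.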 Many of the other results were omitted from the sample, so actives are more common in it than they were.

These compounds were tested against Regulator of G-protein signaling 4 (Homo sapiens) (UniProt P49798) (assay: RGS4 inhibitors, primary screen, cell-based, HEK293 M3R inducible RGS4, calcium flux (AID 463165;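 note: RGS4 expression induced by doxycycline in cells with stable M3 receptor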;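 for B-score: B-score is computed from the integrated fluorescence ratio over baseline after carbachol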)). Details: Fluo-4 calcium flux, at 10 µM, triggered by carbachol at its EC20; stronger effect = higher value.
Sequence of Regulator of G-protein signaling 4 (Homo sapiens) (P49798 whole entry, looked up): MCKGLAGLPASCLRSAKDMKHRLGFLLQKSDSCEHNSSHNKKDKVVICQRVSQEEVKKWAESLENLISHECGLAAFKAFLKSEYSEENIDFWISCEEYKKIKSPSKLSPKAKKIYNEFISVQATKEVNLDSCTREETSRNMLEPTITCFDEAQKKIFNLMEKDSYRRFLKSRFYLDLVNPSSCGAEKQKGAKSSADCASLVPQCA

B-score, active:
COC(=O)C1CCN(C(=O)c2cc(=O)[nH]c3ccccc23)CC1 5.3
CNCC(O)c1ccc(O)c(O)c1 (stereo not given) 6
C#CCOc1ccc(/C=C2/C(=O)NN(c3ccccc3)C2=O)cc1OC 7.25
CS(=O)(=O)N(CC(O)Cn1c2ccccc2c2ccccc21)c1cccc2ccccc12 (stereo not given) 7.61
CCOc1ccc(/C=N/NC(=O)CSc2ccccn2)cc1O 4.74
CCCCC1S/C(=N/N=C/c2cccs2)NC1=O (stereo not given) 6.28
c1ccc(C[C@H]2CNCCN2CCC23CC4CC(CC(C4)C2)C3)cc1 6.17
Cc1cc(C)nc(S/C=C/C(=O)c2ccccc2)n1 10.7
Cn1c(-c2ccco2)nc2cc3ccccc3cc21 8.29
O=C1c2ccccc2NC(c2ccc(-c3cccc(Cl)c3)o2)N1O (stereo not given) 8.05
O=C1NC(c2ccc(-c3ccccc3[N+](=O)[O-])o2)C(C(=O)c2ccc(Cl)cc2)C(O)(C(F)(F)F)N1 (stereo not given) 8.35
COc1ccc(/C=C/C(=O)c2ccc(OC)cc2O)cc1 6.02
C=C(C)C(=O)O[C@H]1C/C(C)=C\C(=O)/C=C(\C)[C@H](O)[C@@H]2OC(=O)C(=C)[C@@H]21 5.6
COc1cc(Br)cc(/C=N/c2ncn[nH]2)c1O 5.03

B-score, inactive:
O=C1NC(c2cccc(Cl)c2)Nc2ccccc21 (stereo not given)
Cc1ccc(C(=O)/C=C/c2c(C)nn(-c3ccccc3)c2Cl)cc1
Cc1cc(C)c2[nH]c(=O)c(C(c3nnnn3Cc3ccc4c(c3)OCO4)N3CCCC3)cc2c1 (stereo not given)
CN(C)c1ccc(CNC2C3CC4CC(C3)CC2C4)cc1 (stereo not given)
Cc1nnc(SCC(=O)N2CCOCC2)[nH]c1=O
Cc1cccc(CN2CCN(Cc3cnn(-c4ccccc4F)c3)CC2CCO)n1 (stereo not given)
COC(=O)c1c(C(=O)OC)c2n(c1C)CCS2
COc1cc(NC(=O)CSC(=S)N2CCCC2)c(OC)cc1Cl
Cc1nn(-c2ccccc2)c2c1C(c1ccc(F)cc1)C(C#N)=C(N)O2 (stereo not given)
C=CC(COCc1ccccc1)N(Cc1ccccc1)S(=O)(=O)c1ccccc1Br (stereo not given)
NC(=O)C1CCCN(CC(=O)N2CCN(c3ccccc3)CC2)C1 (stereo not given)
O=C(O)C1C2C=CC(O2)C1C(=O)NCCc1cccc(Cl)c1 (stereo not given)
CCS(=O)(=O)c1cc([N+](=O)[O-])c(Sc2ccccc2N)s1
Cc1ccnc(NS(=O)(=O)c2ccc(NC(=O)c3oc4ccc(F)cc4c3C)cc2)n1
CCC1(C(=O)c2ccccc2)C(c2cccc([N+](=O)[O-])c2)C1(C(=O)OC)C(=O)OC (stereo not given)
Cc1ccc(NC(=O)N2CCC(c3nc4c(nnn4Cc4c(F)cccc4Cl)c(=O)[nH]3)CC2)cc1
CCCCOc1ccc(C(=O)N/C(=C/C=C/c2ccccc2)C(=O)N2CCOCC2)cc1
Cc1ccc(CN2CCN(Cc3cccc(C)n3)CC2CCO)cc1 (stereo not given)
O=C(OCc1ccc([N+](=O)[O-])cc1)C1CC(=O)N(Cc2ccccc2Cl)C1 (stereo not given)
Oc1c(Cl)cc(Cl)cc1/C=N/c1ncn[nH]1
CCOCCCNC(=O)c1cc2c(=O)n3ccccc3nc2s1
O=C(O)C1C2C=CC(C2)C1C(=O)NCc1ccccc1 (stereo not given)
O=C1N/C(=N\N=C\c2ccco2)SC1Cc1ccc(F)cc1 (stereo not given)
CC(C)=N/N=C1/NC(=O)C(Cc2ccccc2)S1 (stereo not given)
COc1cc(/C=C2/C(=O)ON=C2C)ccc1OCc1ccccc1F
Cc1ccc(S(=O)(=O)N(CC(=O)NN=C2CCN(C)CC2)c2ccc(F)cc2)cc1
CN(C)c1ccc(/C=C/C(=O)c2ccc(C(C)(C)C)cc2)cc1[N+](=O)[O-]
CCn1c(O)c2ccc(C(=O)N=NC(=O)c3cccnc3)cc2c1O
O=C(CN1CCCCCC1)Nc1ccc(Cl)cc1F
CCOc1ccc(S(=O)(=O)Nc2nc3cc(OC)ccc3s2)cc1
Cc1ccc(N/C=C/C(=O)c2ccccc2)cc1C
Nc1nc(Nc2ccccc2F)nc(NC2CCCCC2)c1[N+](=O)[O-]
Oc1ccccc1/C=N/n1c(-c2cccs2)n[nH]c1=S
Cc1cccc(-c2nnc(SCC(=O)O)n2Cc2ccccc2)c1
C=CCOc1cccc(C2NC(=O)c3ccccc3O2)c1 (stereo not given)
O=C1C(=O)N(c2ccccc2)c2ccccc21
COc1cccc(N2CC(C(=O)NCc3n[nH]c(=O)c4ccccc34)CC2=O)c1 (stereo not given)
Cc1cc(NC(=O)CSc2nc(C(C)C)nc3sc4c(c23)CCC(C)C4)no1 (stereo not given)
CCCCCN(C(=O)CCC(=O)OCC(=O)NC1CCC(C)CC1)c1c(N)n(CCCC)c(=O)[nH]c1=O (stereo not given)
S=c1[nH]nc(-c2cc(-c3ccccc3)n[nH]2)n1/N=C/c1c2ccccc2cc2ccccc12
Cc1cccc(OCCCC(=O)Nc2ccc(S(=O)(=O)N3CCCC3)cc2)c1
CCC1(c2ccccc2)NC(=O)N(CC(=O)c2ccc3c(c2)OCO3)C1=O (stereo not given)
C=CCSc1nc(N)cc(=O)[nH]1
CCCN(CCC)S(=O)(=O)c1ccc(C(=O)N2CC3CCC(CC3)C2)cc1
COc1cc2c(cc1OC)C(C(C)C)=NC(C)(C)C2
Cc1cc(N2CCOCC2)nc(-c2ccc(Br)cc2)n1
COC(=O)c1cn(CC(=O)NCc2cccs2)c2ccccc12
Cc1nccn1CC(=O)N/N=C/c1ccc(O)c(O)c1
O=C(CSC1=NS(=O)(=O)c2cc(F)ccc2N1)Nc1ccccc1F
CCCCN(C(=O)/C=C/c1ccco1)c1c(N)n(CC(C)C)c(=O)[nH]c1=O
Cc1ccc(CSCC2Nc3ccc(C(=O)N4CCN(c5ccc(F)cc5)CC4)cc3NC2=O)cc1 (stereo not given)
COc1ccc(Oc2cn[nH]c2-c2ccc(OC)cc2O)cc1
O=C(c1n[nH]c2c1CCC2)N1CCCC(Nc2cccc(F)c2)C1 (stereo not given)
COc1ccc(CC(=O)NC2CCSc3ccccc32)cc1OC (stereo not given)
CN(C(=O)c1cccc([N+](=O)[O-])c1)c1ccccc1C(=O)NCc1ccccc1
CC(C)OCCCNC(=O)CN1C(=O)/C(=C/c2ccccc2F)Oc2ccccc21
